Experimental data published in PubChem BioAssay (Tox21).
Where “and” joins values, the source holds several entries; their conditions need not be identical. Equal values may be shown once. Records with an inconclusive call do not appear. Entries that show only a call come without a potency. Where a structure was tested more than once in an assay, its records may differ in their call. Calls of active or inactive are those of the source. The call rests on the fitted dose curve; in most records, active means well fitted curve in the direction sought with a large enough effect in the repeat runs; inconclusive means weak or mixed curves; inactive means no such curve, though single readings can be large; an effect the other way counts as inactive or inconclusive.

Columns and labels:
[1] = A CellTox Green Cytotoxicity Assay to monitor cytotoxicity in HEK293 cells - 40 hour (AID 1224871); further: nearly all actives have a fitted effect of over 45% in size; further: potency means the concentration at half of the fitted maximal effect
Procedure, shortened: (§1)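 HEK293 cells, 600/well, were preincubated 5 hours and then exposed to compounds at 37 C for up to 40 hours. A cell-impermeant cyanine dye staining dead-cell DNA was read by fluorescence at 0, 8, 16, 24, 32 and 40 h time points.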

[2] = qHTS RealTime-Glo MT Cell Viability Assay in HEK293 cells - 16 hour (AID 1224872); further: nearly all actives have a fitted effect of over 50% in size; further: potency means the concentration at half of the fitted maximal effect
Procedure, shortened: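 Quantitative high-throughput screen of the Tox21 10K library in HEK293: cells and RealTime-Glo reagents plated together, compound added at 5 h, luminescence monitored through 40 h at 37 C.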

[3] = qHTS RealTime-Glo MT Cell Viability Assay in HEK293 cells - 40 hour (AID 1224874); conditions: RealTime-Glo luminescence; max response: stronger effect = lower value; further: nearly all actives have a fitted effect of over 50% in size; further: potency means the concentration at half of the fitted maximal effect
Procedure, shortened: (§2)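 600 cells/well were plated with the nonlytic NanoLuc/prosubstrate reagent, pre-incubated 5 h, then given 23 nL of compound in DMSO. Incubation at 37 C for 40 h, with luminescence from viable-cell-reduced substrate read repeatedly from 0 h.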

[4] = A CellTox Green Cytotoxicity Assay to monitor cytotoxicity in HEK293 cells - 24 hour (AID 1224875); further: nearly all actives have a fitted effect of over 45% in size; further: potency means the concentration at half of the fitted maximal effect
Procedure, shortened: as §1

[5] = qHTS RealTime-Glo MT Cell Viability Assay in HEK293 cells - 0 hour (AID 1224880); further: top concentration of the series differs between compounds; nearly all actives have a fitted effect of over 45% in size
Procedure, shortened: as §2

[6] = A CellTox Green Cytotoxicity Assay to monitor cytotoxicity in HepG2 cells - 24 hour (AID 1224878); further: nearly all actives have a fitted effect of over 45% in size; further: potency means the concentration at half of the fitted maximal effect
Procedure, shortened: (§3)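 HepG2 cells, 600/well, preincubated 5 h with CellTox Green dye, then exposed to Tox21 compounds in DMSO at 37 C for up to 40 h. Dead-cell DNA fluorescence read at the indicated time point.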

[7] = A CellTox Green Cytotoxicity Assay to monitor cytotoxicity in HepG2 cells - 40 hour (AID 1224879); further: nearly all actives have a fitted effect of over 40% in size; further: potency means the concentration at half of the fitted maximal effect
Procedure, shortened: as §3

[8] = qHTS RealTime-Glo MT Cell Viability Assay in HepG2 cells - 8 hour (AID 1224873); further: nearly all actives have a fitted effect of over 55% in size; further: potency means the concentration at half of the fitted maximal effect
Procedure, shortened: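 Real-time viability: cells seeded at 600 per well together with NanoLuc and cell-permeant prosubstrate, compounds added after 5 h incubation. Luminescence tracked at 0, 8, 16, 24, 32 and 40 h of exposure.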

[9] = A CellTox Green Cytotoxicity Assay to monitor cytotoxicity in HepG2 cells - 16 hour (AID 1224876); further: nearly all actives have a fitted effect of over 45% in size; further: potency means the concentration at half of the fitted maximal effect
Procedure, shortened: as §3

[10] = qHTS RealTime-Glo MT Cell Viability Assay in HepG2 cells - 32 hour (AID 1224877); further: nearly all actives have a fitted effect of over 55% in size; further: potency means the concentration at half of the fitted maximal effect
Procedure, shortened: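 Compound treatment began 5 h after plating HepG2 cells (600/well) with NanoLuc luciferase and prosubstrate. Plates stayed at 37 C for 40 h; luminescence was captured at six time points, 0 h through 40 h.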

| Compound | Potency [1] | Potency [2] | max response [3] | Potency [4] | Potency [5] | Potency [6] | Potency [7] | Potency [8] | Potency [9] | Potency [10] | Potency [3] |
| --- | --- | --- | --- | --- | --- | --- | --- | --- | --- | --- | --- |
| Nc1c(Cl)c(Cl)c(Cl)c(Cl)c1Cl | inactive | inactive | -2.22% (inactive) | inactive | inactive |  |  |  |  |  |  |
| CN=C=O | inactive | inactive | 8.4% (inactive) | inactive | inactive | inactive | inactive |  |  |  |  |
| O=[N+]([O-])[O-].[Tl+] | inactive | inactive |  |  | inactive | inactive | inactive | inactive | inactive | inactive |  |
| CCCCCCCc1ccc(O)cc1 | 43.6 µM (active) | 11 µM (active) |  | 43.6 µM (active) | inactive | 21.9 µM (active) | 21.9 µM (active) |  | 21.9 µM (active) | inactive | 21.9 µM (active) |
| CCCN | inactive | inactive | -0.242% (inactive) | inactive | inactive |  |  |  | inactive | inactive |  |
| Oc1ccc(Cl)c(Cl)c1 | inactive | inactive | -18.2% (inactive) | inactive |  |  | inactive |  | inactive | inactive |  |
| N#CCCl | inactive | inactive |  | inactive | inactive | inactive | inactive | inactive | inactive | inactive |  |
| CCOP(=O)(OCC)Oc1cc(C)nc(C(C)C)n1 | inactive | inactive | 1.52% (inactive) |  | inactive | inactive | inactive | inactive | inactive |  |  |
| CCC[CH2][Sn]([CH2]CCC)([CH2]CCC)[O][Sn]([CH2]CCC)([CH2]CCC)[CH2]CCC | 0.302 µM (active) | 0.214 µM (active) |  | 0.427 µM (active) |  | 0.537 µM (active) | 0.537 µM (active) |  | 0.603 µM (active) |  | 0.151 µM (active) |
| O=c1c2ccccc2c(=O)c2c1cc(Cl)c1[nH]c3c([nH]c12)c(Cl)cc1c(=O)c2ccccc2c(=O)c13 | inactive | inactive | 12.8% (inactive) | inactive | inactive | inactive | inactive |  | inactive | inactive |  |
| O=C(Nc1ccc(F)cc1F)c1cccnc1Oc1cccc(C(F)(F)F)c1 | 53.8 µM (active) | inactive | 0.876% (inactive) | inactive | inactive | inactive | inactive |  |  | inactive |  |
| CCN(CC)Cc1nccn1-c1ccc([N+](=O)[O-])cc1C(=O)c1ccccc1Cl | inactive | inactive | -11.1% (inactive) | inactive | inactive |  | inactive |  |  |  |  |
| Clc1ccc(C(Cl)(Cl)Cl)cc1Cl | 33.9 µM (active) | 33.9 µM (active) |  | 33.9 µM (active) | inactive | 47.9 µM (active) | 47.9 µM (active) |  | 47.9 µM (active) |  | 33.9 µM (active) |
| c1cc[n+]2c(c1)-c1cccc[n+]1CC2 | inactive | inactive |  | inactive | inactive | inactive | inactive | inactive | inactive |  |  |
| CCCC[N+]1(C)CCCC1 (tested in a mixture with another compound) | inactive | inactive | 8.56% (inactive) | inactive | inactive | inactive | inactive |  |  |  |  |
| CCn1cc[n+](C)c1 (tested in a mixture with another compound) | inactive | inactive | -0.353% (inactive) | inactive | inactive | inactive | inactive |  | inactive | inactive |  |
| O=c1[nH]c(Cl)c(Cl)cc1Cl | inactive | inactive | 0.811% (inactive) |  | inactive | inactive | inactive | inactive | inactive |  |  |

| Compound | Potency [1] | Potency [2] | max response [3] | Potency [4] | Potency [5] | Potency [6] | Potency [7] | Potency [8] | Potency [9] | Potency [10] | Potency [3] |
| --- | --- | --- | --- | --- | --- | --- | --- | --- | --- | --- | --- |
| CCOP(=S)(OCC)SC(CCl)N1C(=O)c2ccccc2C1=O (stereo not given) | inactive | inactive | 6.49% (inactive) | inactive |  |  |  |  |  |  |  |
| NC1CCC(CC2CCC(N)CC2)CC1 (stereo not given) | inactive | inactive |  | inactive | inactive | inactive |  | inactive | inactive | inactive |  |
| O=C1C2(Cl)C3(Cl)C4(Cl)C(Cl)(Cl)C5(Cl)C3(Cl)C1(Cl)C5(Cl)C24Cl (stereo not given) | 42.9 µM (active) and 52.6 µM (active) | 21.5 µM (active) and 41.8 µM (active) |  |  | inactive | 48.2 µM (active) and 41.8 µM (active) | 21.5 µM (active) and 37.3 µM (active) | 42.9 µM (active) and 46.9 µM (active) |  | 48.2 µM (active) and 46.9 µM (active) | 13.6 µM (active) and 37.3 µM (active) |
| CSSC | inactive | inactive |  |  | inactive | inactive | 7.86 µM (active) | inactive | inactive | inactive |  |
| CC(C)NCC(O)c1ccccc1Cl (stereo not given) | inactive | inactive | 1.74% (inactive) | inactive | inactive |  | inactive |  | inactive | inactive |  |
| CCCCC(CC)COC(=O)OOC(C)(C)C (stereo not given) | inactive | inactive | 0.0606% (inactive) | inactive | inactive | inactive | inactive |  | inactive | inactive |  |
| CC[C@]1(O)CC[C@H]2[C@@H]3CCC4=CCCC[C@@H]4[C@H]3CC[C@@]21C | inactive | inactive |  | inactive | inactive | inactive | 23.9 µM (active) | inactive | inactive |  |  |
| ClSC(Cl)(Cl)Cl | inactive | inactive | 0.633% (inactive) |  | inactive | inactive |  | inactive |  | inactive |  |
| CC(=O)[O][Sn]([c]1ccccc1)([c]1ccccc1)[c]1ccccc1 | 0.219 µM (active) | 0.049 µM (active) |  | 0.245 µM (active) | inactive |  |  |  |  |  | 0.0347 µM (active) |
| O=S1(=O)OCC2C(CO1)C1(Cl)C(Cl)=C(Cl)C2(Cl)C1(Cl)Cl (stereo not given) | 49 µM (active) | 19.5 µM (active) |  | inactive | inactive | inactive |  |  | inactive |  | 21.9 µM (active) |
| OCC(Br)CBr (stereo not given) | inactive | inactive | -11.1% (inactive) | inactive | inactive | inactive | inactive |  | inactive | inactive |  |
| C[C@]12C/C(=C/O)C(=O)C[C@@H]1CC[C@@H]1[C@@H]2CC[C@@]2(C)[C@H]1CC[C@]2(C)O | 49.4 µM (active) and inactive | inactive | -17.5% (inactive) |  | inactive | inactive |  |  | inactive | inactive |  |
| Cc1ccc([N+](=O)[O-])[c]2c1[O][Hg]2 | 0.674 µM (active) | 3.38 µM (active) |  |  | inactive | 2.68 µM (active) | 1.9 µM (active) |  | 3.01 µM (active) | 2.39 µM (active) | 3.01 µM (active) |
| [C-]1=CC=CC1.[Cl][Zr+2][Cl].c1cc[cH-]c1 | inactive | inactive |  | inactive | inactive | inactive | inactive | inactive | inactive |  |  |
| Brc1ccc(Oc2ccc(Br)cc2Br)c(Br)c1 | inactive |  |  |  | inactive |  | inactive | inactive |  | inactive | 49 µM (active) |
| Cc1ccn2nc(S(=O)(=O)Nc3c(F)cccc3F)nc2n1 | inactive |  | 12.5% (inactive) | inactive | inactive |  | inactive | inactive | inactive | inactive |  |
| N#Cc1ccc(N(CC(N)=O)CC(F)(F)F)cc1C(F)(F)F | inactive |  | 0.171% (inactive) | inactive | inactive | inactive |  | inactive |  | inactive |  |
